Data reported in PubChem BioAssay (NCI).
About 79,000 compounds went through this panel and 15% of them were active in at least one assay; those are over-represented in the sample as a whole. Activity calls are given as the source filed them. Cut-off read from the data, not from the text of the source: active = growth inhibition above about 70%; inactive = the rest.

Assays:
[1] = NCI Yeast Anticancer Drug Screen. Data for the wt2 strain (AID 169);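 note: 0% = growth of vehicle-treated yeast cultures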; details: S. cerevisiae wt2 strain growth inhibition, stronger effect = higher value
In short: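 Genetically defined yeast strains from a DNA-repair/cell-cycle panel were used. Compound-exposed yeast growth was measured, and the inhibition was calculated relative to vehicle treatment.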

[2] = NCI Yeast Anticancer Drug Screen. Data for the mlh1 strain (AID 171);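 note: 0% = growth of vehicle-treated control cultures of the same strain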; details: S. cerevisiae mlh1 strain growth inhibition, stronger effect = higher value
In short: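 Here the genetically defined yeast mutant is grown with each compound, and the extent to which its growth falls below that of vehicle-exposed cells is reported.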

[3] = NCI Yeast Anticancer Drug Screen. Data for the sgs1 strain (AID 173);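 note: 0% = growth of vehicle-only control cultures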; details: S. cerevisiae sgs1 mutant, stronger effect = higher value
In short: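 Relative growth inhibition, referenced to vehicle, was determined in a yeast strain with a defined alteration affecting DNA damage repair or cell cycle control after compound exposure.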

[4] = NCI Yeast Anticancer Drug Screen. Data for the mlh1 rad18 strain (AID 175); details: S. cerevisiae mlh1 rad18 strain growth inhibition, stronger effect = higher value
In short: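 In this whole-cell yeast screen, a strain with altered DNA damage repair is challenged with compound, and its growth is measured against matched vehicle-treated controls.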

[5] = NCI Yeast Anticancer Drug Screen. Data for the rad18 strain (AID 177); details: S. cerevisiae rad18 mutant growth inhibition, stronger effect = higher value
In short: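 Screen uses a yeast strain with a defined lesion in DNA damage repair; compound effect is read as loss of growth compared to untreated vehicle cultures.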

[6] = NCI Yeast Anticancer Drug Screen. Data for the rad52 strain (AID 147);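 note: 0% = growth of vehicle-treated control cultures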; details: S. cerevisiae rad52 mutant growth inhibition, stronger effect = higher value
In short: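 Measured: yeast growth inhibition. System: strain with a defined DNA damage repair alteration. Reference: vehicle-treated control cultures.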

[7] = NCI Yeast Anticancer Drug Screen. Data for the wt1 strain (AID 149);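 note: 0% = growth of vehicle-treated wt1 cultures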; details: S. cerevisiae wt1 strain (SPY 50644) growth inhibition, stronger effect = higher value
In short: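 Vehicle-normalised growth inhibition; strain wt1; compound exposure.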

[8] = NCI Yeast Anticancer Drug Screen. Data for the rad50EPP+ strain (AID 151);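 note: 0% = growth of vehicle-treated control cultures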; details: S. cerevisiae rad50 mutant strain, stronger effect = higher value
In short: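 One strain with a rad50 alteration (rad50EPP+) was compound-treated, its growth then compared to that of vehicle controls.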

[9] = NCI Yeast Anticancer Drug Screen. Data for the mgt1 strain (AID 153); details: S. cerevisiae mgt1 mutant growth inhibition, stronger effect = higher value
In short: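 After exposure of the mgt1 yeast mutant to compound, growth was measured and reported as inhibition compared with vehicle controls.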

[10] = NCI Yeast Anticancer Drug Screen. Data for the rad50 strain (AID 155);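 note: 0% = growth of vehicle-only cultures of the same strain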; details: S. cerevisiae rad50 strain growth inhibition, stronger effect = higher value
In short: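 A DNA repair-deficient yeast mutant serves as the test organism; compound-induced growth inhibition is calculated against vehicle-treated cells.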

[11] = NCI Yeast Anticancer Drug Screen. Data for the mec2-1 strain (AID 157); details: S. cerevisiae mec2-1 strain, stronger effect = higher value
In short: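 Test agents were screened against the mec2-1 yeast strain, with defined DNA repair or cell cycle alteration. Growth was scored as inhibition against vehicle-only controls.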

[12] = NCI Yeast Anticancer Drug Screen. Data for the rad14 strain (AID 159);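 note: 0% = growth of vehicle-treated control cultures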; details: S. cerevisiae rad14 strain growth inhibition, stronger effect = higher value
In short: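 Vehicle-treated cultures served as the baseline for growth inhibition of a DNA repair-mutant yeast strain exposed to each compound.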

[13] = NCI Yeast Anticancer Drug Screen. Data for the sgs1 mgt1 strain (AID 161);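 note: 0% = growth of cultures given vehicle only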; details: S. cerevisiae sgs1 mgt1 strain, stronger effect = higher value
In short: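 Test agents were incubated with a DNA-repair-mutant yeast strain. Growth was then read and compared against vehicle-treated controls.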

[14] = NCI Yeast Anticancer Drug Screen. Data for the CLN2oe strain (AID 163);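 note: 0% = growth of vehicle-only control cultures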; details: S. cerevisiae CLN2oe strain, stronger effect = higher value
In short: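 Here, growth inhibition in a cell-cycle-altered yeast strain after compound exposure was quantified against vehicle control growth.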

[15] = NCI Yeast Anticancer Drug Screen. Data for the cln2 rad14 strain (AID 165);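 note: 0% = growth equal to vehicle treated cultures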; details: S. cerevisiae cln2 rad14 strain, stronger effect = higher value
In short: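 Growth of compound-exposed yeast (cln2 rad14 genotype) measured and expressed as inhibition relative to vehicle.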

[16] = NCI Yeast Anticancer Drug Screen. Data for the bub3 strain (AID 167); details: S. cerevisiae bub3 mutant strain, stronger effect = higher value
In short: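 Inhibition values come from growth of compound-treated mutant yeast normalised to vehicle-treated controls.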

[17] = at 5.0 µM (retest, dose inferred, filed as 0.5)
[18] = at 50.0 µM (retest, dose inferred, filed as 5.0)

Measured: growth inhibition

N#Cc1nc(Nc2ccc(Cl)cc2)sc1N
active: [1]; at 33.0 µM 81% | [1]; at 100.0 µM 84% | [2]; at 100.0 µM 94% | [5]; at 100.0 µM 91%
inactive: [1]; at 1.2 µM -20% | [1]; at 3.7 µM -36% | [1]; at 11.0 µM -20% | [2]; at 1.2 µM 1% | [2]; at 3.7 µM 27% | [2]; at 11.0 µM 21% | [2]; at 33.0 µM 64% | [3]; at 1.2 µM -20% | [3]; at 3.7 µM -13% | [3]; at 11.0 µM -2% | [3]; at 33.0 µM -1% | [3]; at 100.0 µM 40% | [4]; [17] -29% | [4]; [18] -24% | [4]; at 50.0 µM 49.9% | [5]; at 1.2 µM -17% | [5]; at 3.7 µM -17% | [5]; at 11.0 µM -3% | [5]; at 33.0 µM 44%

CCCCCCCCCCCCOCCOCCOCC(N)=O
active: [6]; at 33.0 µM 97% | [6]; at 100.0 µM 96% | [7]; at 33.0 µM 95% | [7]; at 100.0 µM 94% | [8]; at 100.0 µM 80% | [9]; at 33.0 µM 97% | [9]; at 100.0 µM 96% | [10]; at 33.0 µM 97% | [10]; at 50.0 µM 91.2% | [10]; at 100.0 µM 95% | [11]; at 33.0 µM 97% | [11]; at 50.0 µM 92.5% | [11]; at 100.0 µM 95% | [12]; at 33.0 µM 97% | [12]; at 100.0 µM 94% | [13]; [18] 98% | [13]; at 50.0 µM 93.3% | [14]; at 33.0 µM 96% | [14]; at 100.0 µM 93% | [15]; [18] 97% | [15]; at 50.0 µM 89.5% | [16]; at 33.0 µM 97% | [16]; [18] 97% | [16]; at 50.0 µM 91.5% | [16]; at 100.0 µM 94% | [1]; at 33.0 µM 97% | [1]; at 100.0 µM 96% | [2]; at 33.0 µM 93% | [2]; at 100.0 µM 96% | [3]; at 33.0 µM 96% | [3]; at 100.0 µM 94% | [4]; at 50.0 µM 91.1%
inactive: [6]; at 1.2 µM 15% | [6]; at 3.7 µM -11% | [6]; at 11.0 µM 1% | [7]; at 1.2 µM -39% | [7]; at 3.7 µM -39% | [7]; at 11.0 µM -41% | [8]; at 1.2 µM -14% | [8]; at 3.7 µM -20% | [8]; at 11.0 µM -11% | [8]; at 33.0 µM 10% | [9]; at 1.2 µM 9% | [9]; at 3.7 µM -8% | [9]; at 11.0 µM -10% | [10]; at 1.2 µM 6% | [10]; at 3.7 µM -1% | [10]; [17] 36% | [10]; at 11.0 µM 10% | [10]; [18] 36% | [11]; at 1.2 µM -6% | [11]; at 3.7 µM -6% | [11]; [17] 39% | [11]; at 11.0 µM 16% | [11]; [18] 29% | [12]; at 1.2 µM -9% | [12]; at 3.7 µM -11% | [12]; at 11.0 µM -17% | [13]; [17] 5% | [14]; at 1.2 µM -15% | [14]; at 3.7 µM -18% | [14]; at 11.0 µM -13% | [15]; [17] 61% | [16]; at 1.2 µM -6% | [16]; at 3.7 µM 1% | [16]; [17] 21% | [16]; at 11.0 µM -13% | [1]; at 1.2 µM -26% | [1]; at 3.7 µM -20% | [1]; at 11.0 µM -12% | [2]; at 1.2 µM -12% | [2]; at 3.7 µM -12% | [2]; at 11.0 µM 6% | [3]; at 1.2 µM -12% | [3]; at 3.7 µM -15% | [3]; at 11.0 µM -5% | [4]; [17] 26% | [4]; [18] 43%

COC(=O)/C(C#N)=C\NC(=S)C(N)=S
active: [6]; at 11.0 µM 86% | [6]; at 33.0 µM 99% | [6]; at 100.0 µM 98% | [7]; at 33.0 µM 99% | [7]; at 100.0 µM 98% | [8]; at 100.0 µM 97% | [9]; at 11.0 µM 79% | [9]; at 33.0 µM 99% | [9]; at 100.0 µM 98% | [10]; at 11.0 µM 90% | [10]; at 33.0 µM 98% | [10]; [18] 98% | [10]; at 50.0 µM 88.5% | [10]; at 100.0 µM 97% | [11]; at 11.0 µM 98% | [11]; at 33.0 µM 99% | [11]; [18] 99% | [11]; at 50.0 µM 93.2% | [11]; at 100.0 µM 98% | [12]; at 11.0 µM 98% | [12]; at 33.0 µM 99% | [12]; at 100.0 µM 98% | [13]; [18] 98% | [13]; at 50.0 µM 91.1% | [14]; at 11.0 µM 96% | [14]; at 33.0 µM 100% | [14]; at 100.0 µM 98% | [15]; [18] 99% | [15]; at 50.0 µM 89.5% | [16]; at 11.0 µM 99% | [16]; at 33.0 µM 99% | [16]; [18] 99% | [16]; at 50.0 µM 91.3% | [16]; at 100.0 µM 98% | [1]; at 33.0 µM 99% | [1]; at 100.0 µM 98% | [2]; at 11.0 µM 98% | [2]; at 33.0 µM 99% | [2]; at 100.0 µM 98% | [3]; at 11.0 µM 86% | [3]; at 33.0 µM 99% | [3]; at 100.0 µM 98% | [4]; [18] 98% | [4]; at 50.0 µM 89.3%
inactive: [6]; at 1.2 µM -6% | [6]; at 3.7 µM 24% | [7]; at 1.2 µM 8% | [7]; at 3.7 µM 26% | [7]; at 11.0 µM 54% | [8]; at 1.2 µM -24% | [8]; at 3.7 µM -24% | [8]; at 11.0 µM 2% | [8]; at 33.0 µM 64% | [9]; at 1.2 µM 9% | [9]; at 3.7 µM 21% | [10]; at 1.2 µM 12% | [10]; at 3.7 µM 30% | [10]; [17] 2% | [11]; at 1.2 µM -5% | [11]; at 3.7 µM 24% | [11]; [17] -1% | [12]; at 1.2 µM 4% | [12]; at 3.7 µM 15% | [13]; [17] 13% | [14]; at 1.2 µM 21% | [14]; at 3.7 µM 40% | [15]; [17] 22% | [16]; at 1.2 µM 24% | [16]; at 3.7 µM 34% | [16]; [17] 4% | [1]; at 1.2 µM -6% | [1]; at 3.7 µM 10% | [1]; at 11.0 µM 40% | [2]; at 1.2 µM 17% | [2]; at 3.7 µM 32% | [3]; at 1.2 µM 9% | [3]; at 3.7 µM 25% | [4]; [17] 50%
